Assay results published in article PMC5540273 (PLoS ONE, 2017).

tested on: T1, NIK
T1 construct: gene MAP3K14
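Also: kd values determined as follow-up on hits from a single-replicate KINOMEscan panel screen.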

Row | SMILES | Kd
1 | Nc1ncnc2c1ncn2-c1ccc(Cl)cc1 [AH2635] | > 10 µM
2 | COc1cccc(C2=C(N(C)c3ccccc3)C(=O)NC2=O)c1 [SB-334865] | > 10 µM
3 | COC(=O)c1c(-c2ccccc2)c2cc(C)ccc2c(=O)n1Cc1ccccc1 | > 10 µM
4 | Nc1n[nH]c2nnc(-c3ccccc3)c(-c3ccccc3)c12 [GW554060] | > 10 µM
